Assay outcomes: PubChem BioAssay, National Center for Advancing Translational Sciences (NCATS)
CtBP-E1A blk – inhibitors of CtBP/E1A interaction. AlphaScreen GST-E1A/His-CtBP binding, 1536-well; stronger effect = lower value. activity change, % (test concentration not listed). 340,000 compounds, 0.49% hits. AID 651724; in the data active = activity change below about -65%; inconclusive = mostly about -30% to -63%; also: % is scaled to controls: 0 for no effect and ±100 for the full control effect
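AlphaScreen with 125 nM GST-E1A and 125 nM His-CtBP (5X stocks) in Tris pH 8.0, 300 mM NaCl, BSA, Tween 20, TCEP. Compounds preincubated 2 h at 37 deg C, then glutathione donor/nickel acceptor beads added for 1 h at 37 deg C in dark.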
p53 reactivation – re-activators of mutant p53; H1299 p53-A138V BP100-luciferase reporter, luminescence, 24 h; Potency, µM (doses to about 92.2 µM), without a hit: at the top dose activity change, positive = activation, actives largely listed as activators; 320,000 compounds, 0.063% hits; AID 504706; also: potency is read from the fitted curve at half-maximal effect; % of control where 0% means no effect; nearly all actives have a fitted effect of over 45% in size
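p53-null H1299 cells stably carrying temperature-sensitive p53-A138V and a BP100-luciferase reporter were pinned with compounds (4-point, 1:5 series) and held 24 hrs at 37 deg C. Luminescence was read 10 min after detection reagent.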
RORg inh – ROR gamma (mouse) transcription inhibition. Drosophila S2 Gal4-RORgamma UAS-luciferase reporter, 20 h. AID 2551. 310,000 compounds, 5.4% hits. Potency, µM (doses to about 53.6 µM), for the others: at the top dose activity change, negative = inhibition, most hits filed as inhibitors. P51450; also: potency is read from the fitted curve at half-maximal effect; % is scaled to controls: 0 for no effect and ±100 for the full control effect; nearly all actives have a fitted effect of over 60% in size
Target sequence (P51450 whole entry, looked up, the tested form may be a part): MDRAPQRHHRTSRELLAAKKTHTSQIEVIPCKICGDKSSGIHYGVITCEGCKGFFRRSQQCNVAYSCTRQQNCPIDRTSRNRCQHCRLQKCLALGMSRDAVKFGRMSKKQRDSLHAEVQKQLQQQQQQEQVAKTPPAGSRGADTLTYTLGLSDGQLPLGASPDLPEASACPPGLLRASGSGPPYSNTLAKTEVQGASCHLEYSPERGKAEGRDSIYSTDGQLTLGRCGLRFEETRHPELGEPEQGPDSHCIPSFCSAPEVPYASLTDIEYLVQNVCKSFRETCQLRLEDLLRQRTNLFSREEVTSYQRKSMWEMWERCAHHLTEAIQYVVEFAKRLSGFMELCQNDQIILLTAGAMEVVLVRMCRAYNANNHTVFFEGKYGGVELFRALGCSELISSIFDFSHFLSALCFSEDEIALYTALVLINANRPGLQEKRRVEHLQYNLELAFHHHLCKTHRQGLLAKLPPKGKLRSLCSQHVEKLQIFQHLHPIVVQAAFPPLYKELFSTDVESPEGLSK
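Drosophila Schneider cells stably carrying a metallothionein-driven Gal4 DBD–ROR gamma fusion and a UAS-Photinus luciferase reporter were exposed to compound for 1 hr, then induced with copper sulfate (700 uM final) for 20 hr at ambient temperature before luminescence reading.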
VP16 counter – inhibits Gal4-VP16 luciferase reporter, ROR gamma counter-screen; Drosophila S2 Gal4-VP16 UAS-luciferase, luminescence, 20 h; Potency, µM (titrated, usually from 53.6 µM), inactives show at the top dose activity, negative = inhibition, most hits filed as inhibitors; 310,000 compounds, 3.5% hits; AID 2546;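 also: Gal4-VP16 expression switched on by copper sulfate through the metallothionein promoter; potency is read from the fitted curve at half-maximal effect; % is scaled to controls: 0 for no effect and ±100 for the full control effect; nearly all actives have a fitted effect of over 50% in size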
Six1-Eya2 blk – Six1/Eya2 interaction inhibition; AID 651725; AlphaScreen GST-Six1/His-Eya2 binding, biochemical; stronger effect = lower value; 360,000 compounds, 0.56% hits; activity change, % (no concentration beside the values); in the data active = activity change below about -65%; inconclusive = mostly about -30% to -63%; also: % is scaled to controls: 0 for no effect and ±100 for the full control effect
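GST-Six1 + His-Eya2 (5X stock: 250/500 nM); Tris pH 8.0, 300 mM NaCl, 0.05% BSA, 0.02% Tween 20; GSH donor/Ni acceptor beads; 1 h 37 °C dark; AlphaScreen readout.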
Numbers without * were called inactive; ? = inconclusive; . = not tested or not shown; [ ] = dose if it differs, or a comment. Most compounds without a hit are left out; they make up all but 5.4% or so of the library. Unless noted, calls follow the shape of the dose curve; as a rule, active = well fitted curve in the direction sought with a large enough effect; inconclusive = small, poorly fitted or top-dose-only effect, or another doubt; inactive = no such curve, though single readings can be large; an effect the other way counts as inactive or inconclusive.

SMILES	CtBP-E1A blk	p53 reactivation	RORg inh	VP16 counter	Six1-Eya2 blk
Cc1cc(C(=O)N/N=C/c2c(C)n(C)c3ccccc23)n[nH]1	-9	-2%	6%	0%	-1
O=C(NC(=S)Nc1ccc2c(c1)OCCO2)c1cccc2ccccc12	-17	?	10µM*	?	-17
O=C(Nc1ccncc1)c1cc(F)cc(F)c1	-1	-8%	?	25µM*	6
CC(=O)Nc1cc(-c2ccccc2CN(C)C)cn2c(-c3ccc(F)c(Cl)c3)cnc12	-3	.	.	.	-20
CCC(C)C(NC(N)=O)C(=O)Nc1ccc(C(=O)OC)cc1 (stereo not drawn)	11	-4%	4%	-7%	3
O=C(N/N=C/c1c(O)ccc2ccccc12)c1ccc(CO)nc1	-92*	?	4µM*	6.3µM*	-87*
CCSc1nnc(NC(=O)c2ccc3c(c2)OCO3)s1	0	?	-23%	?	1
COc1cccc(/C=N/Nc2nc3ccccc3[nH]2)c1OC	-11	6%	?	?	-2
O=C(CSc1nc2ccccc2c(=O)n1CCCN1CCOCC1)NC12CC3CC(CC(C3)C1)C2	.	-2%	14µM*	-16%	0
N#CCCCSc1nnnn1-c1cc(C(F)(F)F)cc(C(F)(F)F)c1	.	.	11%	-16%	.
OC(CNCc1ccccc1F)(c1ccc(F)cc1)c1ccc(F)cc1	10	17%	7.9µM*	?	21
CCCOc1ccc2c(c1)C(=NN=C(N)N)c1cc(OCCC)ccc1-2	?	-17%	14µM*	-23%	-21
O=C(O)c1ccc(N/N=C/C=C/c2ccccc2)cc1	-6	4%	11µM*	1.1µM*	6
O=[N+]([O-])c1ccccc1S(=O)(=O)N1CCN(Cc2ccsc2)CC1	-8	11%	2%	2%	-27
O=C(NC(=S)N1CCN(C(c2ccccc2)c2ccccc2)CC1)c1ccc(S(=O)(=O)N2CCOCC2)cc1	-1	-1%	0.32µM*	0.028µM*	-12
Cc1ccccc1C(=O)NNC(=O)/C=C\C(=O)O	0	12%	3.5µM*	?	-12
CCc1nc(N2CCN(C(C)=O)CC2)c2c3c(sc2n1)CC(C(C)(C)C)CC3 (stereo not drawn)	.	4%	?	?	-3
O=C(Cc1ccc(F)cc1)N1CCC(N2CCC(C(=O)N3CCOCC3)CC2)CC1	-5	4%	-3%	-1%	6
S=C(NC1CC1)N1CCN(c2ccc(Cl)cc2)CC1	7	-2%	-37%	10%	0
CCc1nc(C)cn1S(=O)(=O)c1ccc([N+](=O)[O-])cc1	-25	2%	1%	-9%	11
CCOCCCNC(=O)C(NC(=O)Cc1cccs1)c1ccc(Cl)cc1 (stereo not drawn)	8	0%	?	13µM*	0
Cc1sc2nc(SCC(=O)NCc3cccs3)[nH]c(=O)c2c1C	-2	-7%	-42%	-2%	-1
COc1ccc(Nc2c([N+](=O)[O-])ccc3c2=NC2(CCCCC2)N=3)cc1	-76*	17%	-36%	-16%	-78*
Cc1cccc(C(=O)N2CCCC(N3CCN(c4ccc(F)cc4)CC3)C2)n1 (stereo not drawn)	-9	11%	-2%	3%	-1
CCOC(=O)N/N=C\c1cccc(OC)c1OC/C=C/c1ccccc1	-3	3%	3%	-9%	10
SMILES	CtBP-E1A blk	p53 reactivation	RORg inh	VP16 counter	Six1-Eya2 blk
O=C(COC(=O)c1cccc(S(=O)(=O)N2CCN(c3ccccc3)CC2)c1)NCc1ccco1	1	15%	8.9µM*	10µM*	-15
CCOC(=O)c1cnc(-n2nc(C)cc2C)nc1Oc1ccccc1F	4	-1%	5µM*	?	-22
CC(=O)NCCNc1nc(-c2c(C)noc2C)nc2ccccc12	.	.	-30%	17%	.
COCCN1CCN(C(=O)c2ccc3nc(Cc4ccc(OC)c(OC)c4)oc3c2)CC1	-11	-5%	?	7.1µM*	9
CC(=O)N(OCc1ccccc1)[C@@H]1c2cc(C#N)ccc2OC(C)(C)[C@H]1O	.	.	-23%	1%	.
O=C1/C(=C/c2ccc(N3CCCC3)cc2)NC(=S)N1C1CC1	8	13%	7.1µM*	11µM*	-22
CCCCn1c(O)c(N=Nc2ccccn2)c2ccccc21	20	2%	10µM*	?	15
CC(C)C[C@@H](CO)N1CCN(Cc2cccc(C#N)c2)CCC1=O	7	9%	-8%	3%	6
CC(C)(C)c1ccc(/C=N/NC(=S)Nc2cccnc2)cc1	.	-7%	0.18µM*	1.3µM*	.
COc1ccc(CCNc2ccc([N+](=O)[O-])cn2)cc1	-29	9%	?	1%	-5
CCOc1ccc(NC(=O)C2CCCN2S(=O)(=O)c2ccc(OCC)cc2)cc1 (stereo not drawn)	2	2%	37%	-16%	25
COc1ccccc1NC(=S)NC1CCC(CC2CCC(NC(=S)Nc3ccccc3OC)CC2)CC1 (stereo not drawn)	-4	-14%	3.5µM*	3.2µM*	-9
N[C@H](CC(=O)O)C(=O)O	.	.	-8%[10 µM]	-6%	.
CCOc1ccc2nc(SC3CC(=O)N(c4cccc(OC)c4)C3=O)sc2c1 (stereo not drawn)	0	-17%	14µM*	4µM*	0
Nc1cc2c3ccccc3ccc2c2ccccc12	10	.	.	.	5
O=c1cc2c(=O)oc3cc(O)c(O)oc3c2c(O)c1O	-23	-2%	-27%	-21%	-78*
CC(=O)OCC=C1CCC2C3CC(C)C4=CC(=O)CCC4(C)C3C(O)CC12C (stereo not drawn)	-6	.	.	.	-8
N#CCC(=N)N1CCN(c2ccc(Cl)cc2)CC1	-11	-7%	19%	-2%	-4
O=C1C=C[C@@H](O)[C@H]2[C@@H]3C(=O)N(Cc4ccc5c(c4)OCO5)C(=O)[C@@H]3CC[C@H]12	.	.	0%[10 µM]	8%[10 µM]	.
O=c1cc(-c2ccc(O)c(O)c2)oc2cc(O)c(C3OC(CO)C(O)C(O)C3O)c(O)c12 (stereo not drawn)	-3	-3%	6%	-8%	?
Cn1ncc(Cl)c1C(=O)Nc1nc2ccc(Cl)cc2s1	-8	?	11µM*	?	-7
COc1ccc2nc(N3C(=O)CNC3=S)sc2c1	1	4%	0.5µM*	5.6µM*	-12
COc1ccc(OC)c(/C=C/c2ccc3cccc(O)c3n2)c1	.	?	2.5µM*	4.5µM*	.
COc1ccc(C(C)=O)cc1CSc1nnc(-c2ccc(Cl)cc2)n1-c1ccccc1	-14	-12%	?	16µM*	-12
Cn1cccc1C(=O)N1CCC2(CCN(Cc3ccncc3)CC2)CC1	.	.	-5%	-2%	.
CCN(CC)CCOC(=O)c1cccnc1	.	.	23%	-15%	.
C=CCNc1sc(C(=O)c2ccccc2)c(N)c1-c1nc2ccccc2s1	?	18%	4.5µM*	16µM*	?
O=C(NCCc1ccc(Cl)cc1)c1cc(-c2ccncc2)nc2ccccc12	1	1%	8%	-12%	-2
CS(=O)(=O)N1CCN(c2ccccc2NC(=S)NC(=O)c2cccs2)CC1	.	8%	11µM*	-19%	0
